Experimental data: PubChem BioAssay AID1159580 (chemical genetic matrix, 2015)
Screen size: about 5,500 compounds; about 2,000 (36%) were called active. Another 18% or so got no clear call; they are omitted. No stated cut-off is given here; in the data, active means normalized growth mostly below about 0.91 (no sharp cut-off); inconclusive means no clear call, values can overlap the other calls; inactive means mostly above about 0.92. This is one part of the list.

Experiment: chemical genetic growth profiling, strain panel (AID 1159580);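 further: tested at 20 µM; growth read once vehicle control cultures reached saturation at 30 °C; 1 = growth at the plate median or of vehicle wells; lower values mean less growth of the strain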
Settings: S. cerevisiae deletion strains, growth OD

Measured: normalized growth

NCCNS(=O)(=O)c1cccc2cnccc12
inactive: locus YAL040C, strain CLN3, hits give low values 1.02 | locus YCL061C, strain MRC1 (second series), hits give low values 1.01 | locus YDR363W, strain ESC2, hits give low values 0.973 | locus YER002W, strain NOP16, hits give low values 0.988 | locus YGR078C, strain PAC10, hits give low values 0.968 | locus YGR229C, strain SMI1, hits give low values 0.972 | locus YNL128W, strain TEP1, hits give low values 0.986 | locus YNL153C, strain GIM3, hits give low values 1.05 | locus YNL175C, strain NOP13, hits give low values 0.958 | locus YNL197C, strain WHI3, hits give low values 0.917 | locus YNL224C, strain SQS1, hits give low values 0.98 | locus YNL322C, strain KRE1, hits give low values 0.98 | locus YOR083W, strain WHI5 (second series), hits give low values 0.923 | locus YPL241C, strain CIN2, hits give low values 0.998

Cc1nc(N)cc(C[n+]2csc(CCO)c2C)n1
inactive: locus YAL021C, strain ccr4, hits give low values 0.946 | locus YAL026C, strain drs2, hits give low values 0.974 | locus YAL030W, strain snc1, hits give low values 0.981 | locus YBL061C, strain skt5, hits give low values 0.983 | locus YBR009C, strain hhf1, hits give low values 0.979 | locus YBR023C, strain chs3, hits give low values 0.998 | locus YBR171W, strain sec66, hits give low values 0.971 | locus YBR231C, strain swc5, hits give low values 0.987 | locus YBR279W, strain paf1, hits give low values 0.985 | locus YCL011C, strain gbp2, hits give low values 0.966 | locus YCL016C, strain dcc1, hits give low values 0.992 | locus YCL061C, strain MRC1, hits give low values 0.977 | locus YCL069W, strain vba3, hits give low values 0.981 | locus YCR088W, strain abp1, hits give low values 0.98 | locus YDL005C, strain med2, hits give low values 0.984 | locus YDL040C, strain nat1, hits give low values 0.988 | locus YDR001C, strain nth1, hits give low values 0.974 | locus YDR069C, strain doa4, hits give low values 0.984 | locus YDR137W, strain rgp1, hits give low values 0.966 | locus YDR159W, strain sac3, hits give low values 0.965 | locus YDR195W, strain ref2 0.944 | locus YDR297W, strain sur2, hits give low values 0.979 | locus YDR334W, strain swr1, hits give low values 0.955 | locus YDR335W, strain msn5, hits give low values 0.966 | locus YDR392W, strain spt3, hits give low values 0.973 | locus YEL003W, strain gim4, hits give low values 0.971 | locus YEL037C, strain rad23, hits give low values 0.967 | locus YEL061C, strain CIN8 (second series), hits give low values 0.974 | locus YER015W, strain faa2, hits give low values 0.975 | locus YER016W, strain bim1, hits give low values 0.979 | locus YER111C, strain swi4, hits give low values 0.992 | locus YER155C, strain BEM2 (second series), hits give low values 0.975 | locus YFR010W, strain ubp6, hits give low values 0.962 | locus YGL167C, strain pmr1, hits give low values 0.973 | locus YGL173C, strain kem1, hits give low values 0.979 | locus YGL227W, strain vid30, hits give low values 0.987 | locus YGL240W, strain doc1, hits give low values 0.98 | locus YGL253W, strain hxk2, hits give low values 0.986 | locus YHR013C, strain ard1, hits give low values 0.986 | locus YHR027C, strain rpn1, hits give low values 0.988 | locus YHR030C, strain SLT2, hits give low values 0.954 | locus YHR079C, strain IRE1, hits give low values 0.942 | locus YHR142W, strain chs7, hits give low values 0.963 | locus YJL092W, strain hpr5, hits give low values 0.966 | locus YJL095W, strain BCK1 (second series), hits give low values 0.978 | locus YJL095W, strain BCK1, hits give low values 0.968 | locus YJL115W, strain asf1, hits give low values 0.969 | locus YJL129C, strain trk1, hits give low values 0.965 | locus YJL154C, strain vps35, hits give low values 0.988 | locus YJL164C, strain tpk1, hits give low values 0.985 | locus YJL166W, strain qcr8, hits give low values 0.981 | locus YJL187C, strain SWE1, hits give low values 0.99 | locus YJR066W, strain TOR1, hits give low values 0.932 | locus YKL160W, strain elf1, hits give low values 0.981 | locus YKR026C, strain gcn3, hits give low values 0.97 | locus YKR091W, strain srl3, hits give low values 0.978 | locus YLL001W, strain dnm1, hits give low values 0.983 | locus YLL026W, hits give low values 0.988 | locus YLL041C, strain sdh2, hits give low values 0.98 | locus YLR027C, strain aat2, hits give low values 0.986 | locus YLR113W, strain HOG1, hits give low values 0.941 | locus YLR221C, strain rsa3, hits give low values 0.982 | locus YLR258W, strain gsy2, hits give low values 0.986 | locus YLR262C, strain YPT6 (second series), hits give low values 0.992 | locus YLR320W, strain mms22, hits give low values 0.988 | locus YLR342W, strain FKS1, hits give low values 0.991 | locus YLR357W, strain rsc2, hits give low values 0.99 | locus YLR370C, strain arc18, hits give low values 0.979 | locus YLR384C, strain iki3, hits give low values 0.983 | locus YML120C, strain ndi1, hits give low values 0.962 | locus YMR058W, strain fet3, hits give low values 0.969 | locus YMR125W, strain sto1, hits give low values 0.946 | locus YMR129W, hits give low values 0.97 | locus YMR205C, strain PFK2, hits give low values 1.01 | locus YMR231W, strain pep5, hits give low values 0.992 | locus YNL071W, strain lat1, hits give low values 0.988 | locus YNL183C, strain NPR1, hits give low values 0.926 | locus YNL209W, strain ssb2, hits give low values 0.981 | locus YNL248C, strain rpa49, hits give low values 0.948 | locus YNL322C, strain KRE1 (second series), hits give low values 0.964 | locus YNR049C, strain mso1, hits give low values 0.978 | locus YOR001W, strain rrp6, hits give low values 0.95 | locus YOR070C, strain gyp1, hits give low values 0.998 | locus YOR080W, strain dia2, hits give low values 0.971 | locus YOR083W, strain WHI5, hits give low values 0.969 | locus YOR106W, strain vam3, hits give low values 0.972 | locus YOR231W, strain MKK1, hits give low values 0.96 | locus YOR265W, strain rbl2, hits give low values 0.983 | locus YOR270C, strain vph1, hits give low values 0.94 | locus YOR290C, strain snf2, hits give low values 0.975 | locus YPL051W, strain arl3, hits give low values 0.996 | locus YPL078C, strain atp4, hits give low values 0.976 | locus YPL106C, strain sse1, hits give low values 0.953 | locus YPL240C, strain hsp82, hits give low values 0.972 | locus YPL256C, strain CLN2, hits give low values 0.95
